From PubChem BioAssay
This is a sample that favours compounds with a hit; in the whole collection about 5.3% have one here.
JMJD2E inh: blocks human JMJD2E demethylase activity | B2RXH2 | JMJD2E catalytic domain, FDH-coupled NADH fluorescence (FDH is formaldehyde dehydrogenase) | Potency, µM (doses to about 57.1 µM), hits mostly inhibitors | 230,000 tested, 1.6% active | AID 2147; active means well fitted inhibition curve with a large enough effect, not every such curve was filed as active; inconclusive means small, poorly fitted or top-dose-only effect, or another doubt; inactive means no such curve, though single readings can be large or run the other way; further: nearly all actives have a fitted effect of over 50% in size
Target sequence (B2RXH2 1-337 limits assumed): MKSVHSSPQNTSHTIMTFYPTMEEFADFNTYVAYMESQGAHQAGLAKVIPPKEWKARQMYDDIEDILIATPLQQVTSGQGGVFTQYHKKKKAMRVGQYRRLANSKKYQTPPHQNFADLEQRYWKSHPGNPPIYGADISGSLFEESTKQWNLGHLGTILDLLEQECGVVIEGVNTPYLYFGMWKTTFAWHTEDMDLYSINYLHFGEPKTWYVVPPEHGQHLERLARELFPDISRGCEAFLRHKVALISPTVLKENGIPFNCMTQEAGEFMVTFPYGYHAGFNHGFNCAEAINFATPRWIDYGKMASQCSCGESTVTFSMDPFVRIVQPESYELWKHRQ
Sfp PPTase inh: blocks B. subtilis Sfp PPTase activity; Biochemical Sfp PPTase activity, qHTS; Q9F4F7; 310,000 tested, 3.5% active; AID 1490; Potency, µM, hits mostly inhibitors;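 further: the enzyme is Sfp with the accession as filed and its product quenches rhodamine fluorescence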
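Sfp 15 nM + cpd, 15 min RT; start w/ rhodamine-CoA 5 uM, BHQ-2-YbbR 12.5 uM (final); 50 mM Hepes pH 7.6, 10 mM MgCl2, 0.01% NP-40, 0.01% BSA; read 525/598 nm at 0 and 30 min.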
Tau FP inhib: tau fibrillization inhibition (FP) | Potency, µM (doses to about 57.7 µM), most hits filed as inhibitors | P10636 | K18 P301L tau heparin fibrillization, Alexa594 FP, 6 h | 280,000 tested, 0.39% active | AID 1468; further: nearly all actives have a fitted effect of over 55% in size
Target sequence (P10636 561-689 P618L limits assumed): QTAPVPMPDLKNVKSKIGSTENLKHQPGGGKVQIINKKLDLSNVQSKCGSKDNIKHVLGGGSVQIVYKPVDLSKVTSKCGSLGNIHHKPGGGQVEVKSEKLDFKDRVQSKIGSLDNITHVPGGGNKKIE
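Recombinant K18 P301L […], labeled with Alexa 594 at 0.24 uM over 15 uM unlabeled; heparin inducer 20 uM final; 37 C, 6 hr; FP endpoint.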
Tau fluor counter: counter-screen for tau fibril formation inhibitors; tau K18 P301L Alexa594 fluorescence, heparin fibrillization; Potency, µM (titrated, usually from 57.7 µM); 280,000 tested, 0.93% active; AID 1463; further: nearly all actives have a fitted effect of over 55% in size
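Human K18 P301L tau (15 uM unlabeled plus 0.24 uM Alexa 594-labeled, final) in 100 mM sodium acetate pH 7 was mixed with compound and 20 uM heparin and incubated 6 hr at 37 C.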
Tau ThT inhib: tau fibrillization inhibition (ThT binding). recombinant tau K18 P301L (four-repeat tau fragment), heparin-induced fibrillization, ThT fluorescence. Potency, µM (titrated, usually from 57.4 µM), most hits filed as inhibitors. 270,000 tested, 2.1% active. AID 1460; further: nearly all actives have a fitted effect of over 55% in size
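Heparin-induced (20 uM) aggregation of recombinant human K18 P301L tau, 15 uM unlabeled with 0.24 uM labeled, pH 7 acetate buffer, 6 hr at 37 C with compound. Fibrils quantified by 30 uM ThT fluorescence after 1 hr ambient incubation.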
Coupling enz: inhibits coupling enzyme system, counter-screen for aldolase hits; AID 2472; 290,000 tested, 0.67% active; activity change, negative = inhibition, % at 58.2 µM, hits read low; coupling enzyme system counterscreen, AmpLite Red fluorescence; in the data active means activity change below about -30%
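Compounds tested against the coupling enzymes alone at 57.5 uM final; readout was AmpLite Red fluorescence (525/598 nm) after 20 min at RT.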
A number is an active result; . = inactive; ? = inconclusive; / = no result given; ! = a repeat was not active; [ ] = remark or other dose. Unless noted, the call rests on the fitted dose curve; in most records, active means well fitted curve in the direction sought with a large enough effect; inconclusive means small, poorly fitted or top-dose-only effect, or another doubt; inactive means no such curve, though single readings can be large; an effect the other way counts as inactive or inconclusive.

SMILES	JMJD2E inh	Sfp PPTase inh	Tau FP inhib	Tau fluor counter	Tau ThT inhib	Coupling enz
Cc1ccc(C(=O)N2C3=C(CCCC3)C(=O)NC23CCCCC3)cc1	.	.	.	.	.	.
CC1(C)CC(=O)C(CC2=C(O)CC(C)(C)CC2=O)=C(O)C1	.	?	40µM	.	16µM	.
Clc1cccc(-n2cc(-c3ccccc3)c3c(N4CCCCC4)ncnc32)c1	/	/	.	.	.	/
N=c1n(CC(=O)c2ccc(Br)s2)c2ccccc2n1Cc1ccccc1	.	14.1µM	?	.	.	.
Cc1ccc(P(=O)(CSC(=N)N)c2ccc(C)cc2)cc1	.	.	?	.	13µM	.
CCOc1ccc(-c2cc3nc(C4CCN(C(=O)OC(C)(C)C)CC4)c(C(=O)Nc4ccc(C)c(F)c4)cn3n2)cc1	/	/	.	.	.	/
CCCc1cc(=O)[nH]c(Nc2ccc(C(=O)O)cc2)n1	/	/	.	.	.	/
O=C1CCCC(O)=C1N=Nc1c(Cl)cc(C(F)(F)F)cc1Cl	25µM	?	.	.	?	.
COc1ccc(C2CC(c3ccccc3)Oc3cc(OC)c(OC)c(OC)c32)cc1 (centres undefined)	/	.	/	/	/	.
CCOC(=O)N1CCC(N2Cc3cccc(C(=O)Nc4cccc(F)c4)c3C2=O)CC1	.	.	?	4µM[quencher]	?	.
O=[N+]([O-])c1ccc(C2Nc3cccc4cccc(c34)N2)cc1	.	22.4µM	?	12.6µM[quencher]	14.1µM	.
Cc1ccc(/C=C/C(=O)Nc2ccccc2C(N)=O)o1	/	/	.	.	.	/
Cc1c(C#N)c(O)n(C)c(=O)c1N=Nc1ccc(S(N)(=O)=O)cc1	.	.	.	.	4µM	.
CC(=O)c1ccc(Nc2ccc3cc(S(=O)(=O)N4CCCC4)ccc3n2)cc1	/	/	22µM	11µM[quencher]	.	/
c1ccc(-c2nnc(-c3ccccc3)nn2)cc1	.	.	.	.	/	.
CCOc1ccc(NC(=O)Nc2ccc3c(c2)N(C)C(=O)CS3)cc1	.	.	.	?	.	.
O=C(COc1ccccc1)NNC(=S)NC(=O)c1ccc(Cl)cc1Cl	.	50µM	.	.	?	.
O=C1[C@H]2[C@H]3[C@H](O)[C@H](O)C/C(=N/OC[C@@H](O)COCc4ccco4)[C@H]3CC[C@@H]2C(=O)N1Cc1ccccc1	/	.	.[11.6 µM]	.[11.6 µM]	.[11.5 µM]	.
COc1ccc(NC(=O)Cn2ccn(-c3ccccc3)c(=O)c2=O)cc1	/	/	.	.	.	/
Cc1ccc(NC(=S)N/N=C/c2c(C)[nH]c3ccccc23)cc1	.	.	.	14.1µM[quencher]	?	.
COC(=O)CCCC1=CC2=C(c3ccccc3)C(=O)C(C)(OC(=O)C3CCCC3)C(=O)C2=CN1CCCCO (centres undefined)	?	.	.[11.6 µM]	.[11.6 µM]	?	.
CC(=O)NS(=O)(=O)c1ccc(NC(=O)/C=C/c2ccccc2)cc1	.	.	.	.	.	.
CCCC(=O)N1CCN(c2ccc(NC(=O)c3cc4ccccc4o3)cc2Cl)CC1	?	.	.	?	?	-40
COc1ccc2c(c1)NC(C)(C)C=C2C	?	?	.	?	?	-33.1
COC(=O)c1ccccc1NC(=O)CSc1nnnn1C1CCCCC1	.	.	.	.	.	.
SMILES	JMJD2E inh	Sfp PPTase inh	Tau FP inhib	Tau fluor counter	Tau ThT inhib	Coupling enz
COC(=O)N1C(/C=C/c2ccc3c(c2)OCO3)=Cc2ccccc2C1CC(C)=O (centres undefined)	?	.	.[11.6 µM]	.[11.6 µM]	.[11.5 µM]	.
CO/N=C(/C(=O)N[C@@H]1C(=O)N2C(C(=O)O)=CCS[C@H]12)c1cnc(N)s1	/	79µM	/	/	/	.
CC(=O)N1CCN(c2ccc([N+](=O)[O-])cc2)CC1	.	.	.	.[2.34 µM]	.	.
CCn1c(=O)n(C2=C(CO)CN(CC3CCCCCCC3)CC2)c2ccccc21	/	.	/	/	/	.
COC(=O)C1C(=O)C(C(=O)/C=C/c2ccco2)C(=O)CC1(C)C (centres undefined)	.	56µM	.	.	.	.
CCCCCCCCCCOC(=O)Cn1c(COc2ccccc2C)[n+](C)c2ccccc21	/	45µM	/	/	/	.
Cc1cccc(C)c1NC(=O)NN=C1CCCCC1	.	.	.	.	.	.
CN1CCN(c2ncc3nc(-c4ccccc4)c(=O)n(Cc4ccc(F)cc4)c3n2)CC1	/	.	/	/	/	.
CNc1oc(C)nc1S(=O)(=O)c1ccc(C)cc1	?	45µM	.	.	?	.
O=C1C(Cl)=C(NCCN2CCOCC2)C(=O)c2ccccc21	/	.	/	/	/	.
CC(C(Sc1ccccc1N)c1ccccc1)[N+](=O)[O-] (centres undefined)	11µM	4µM	?	.	/	.
COC(=O)c1cc(O)c(O)c(O)c1	16µM	?	.	.	.	.
O=C1CCCCCCC1Sc1ccccc1[N+](=O)[O-] (centres undefined)	.	.	?	.	31.6µM	.
